Compounds with a hit are over-represented: about 10% of the library has one in this group of screens.
NPR1 antag: human Npr1 receptor antagonism | HEK293 hNpr1 GloSensor cGMP, ANP-stimulated luminescence | P16066 | AID 1347048 | 76,000 tested, 1.6% active | Potency, µM (series often up to 46.3 µM), inactives show top-dose activity change, negative = inhibition, most hits filed as inhibitors; calls by dose curve; further: on the % scale 0 is the no-effect control and ±100 the full control effect; nearly all actives have a fitted effect of over 60% in size
Target sequence (P16066 whole entry, looked up): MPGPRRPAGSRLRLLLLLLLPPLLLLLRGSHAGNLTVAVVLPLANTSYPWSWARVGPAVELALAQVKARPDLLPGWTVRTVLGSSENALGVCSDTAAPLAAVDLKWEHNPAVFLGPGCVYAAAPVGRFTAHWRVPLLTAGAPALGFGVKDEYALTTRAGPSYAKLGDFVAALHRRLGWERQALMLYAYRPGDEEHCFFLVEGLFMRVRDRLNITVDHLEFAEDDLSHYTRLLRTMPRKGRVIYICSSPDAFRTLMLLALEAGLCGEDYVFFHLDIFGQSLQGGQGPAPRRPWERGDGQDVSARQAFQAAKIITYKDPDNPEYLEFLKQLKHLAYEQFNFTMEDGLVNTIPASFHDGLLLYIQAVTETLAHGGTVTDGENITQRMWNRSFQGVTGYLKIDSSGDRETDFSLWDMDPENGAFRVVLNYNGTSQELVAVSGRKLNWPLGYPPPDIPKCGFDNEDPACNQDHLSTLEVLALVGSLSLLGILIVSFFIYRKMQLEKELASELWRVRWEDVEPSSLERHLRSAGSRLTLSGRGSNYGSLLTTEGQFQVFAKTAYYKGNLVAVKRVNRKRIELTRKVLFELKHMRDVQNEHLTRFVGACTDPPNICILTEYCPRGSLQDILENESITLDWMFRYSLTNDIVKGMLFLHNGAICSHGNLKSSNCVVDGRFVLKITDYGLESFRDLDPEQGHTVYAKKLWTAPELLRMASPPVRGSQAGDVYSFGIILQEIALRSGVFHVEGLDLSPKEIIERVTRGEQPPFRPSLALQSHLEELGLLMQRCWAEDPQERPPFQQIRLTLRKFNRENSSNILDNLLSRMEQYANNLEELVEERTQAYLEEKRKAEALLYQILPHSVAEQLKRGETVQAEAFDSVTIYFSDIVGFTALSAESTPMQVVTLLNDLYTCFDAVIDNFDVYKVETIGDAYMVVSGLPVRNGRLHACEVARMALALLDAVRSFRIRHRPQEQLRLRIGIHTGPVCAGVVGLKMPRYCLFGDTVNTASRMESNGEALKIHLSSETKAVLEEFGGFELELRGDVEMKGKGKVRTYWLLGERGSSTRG
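HEK293 cells stably expressing human Npr1 and cGMP GloSensor pGS-40F, loaded 2 h with 2% GloSensor reagent, given compound 30 min at room temperature. Luminescence read before and 20 min after 0.1 nM hNppA.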
HEK cytotox: cytotoxic compounds in HEK 293 cells | Potency, µM (top dose mostly 115 µM), for inactives: at the highest dose activity change, negative = cytotoxicity, usual class: inhibitors | AID 1345083 | 94,000 tested, 6.6% active | HEK 293 viability, ATP luminescence (CellTiter-Glo), 48-72 h; further: on the % scale 0 is the no-effect control and ±100 the full control effect; nearly all actives have a fitted effect of over 60% in size
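Viability of HEK 293 cells, plated at 250 cells/well, was judged by cellular ATP after compound treatment for 48 or 72 hr. Luminescence was imaged 10 min after CellTiter-Glo addition at room temperature.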
NIH3T3 tox: kills NIH 3T3 cells. NIH 3T3 viability, CellTiter-Glo ATP luminescence, 48-72 h. Potency, µM (titrated, usually from 96.7 µM), inactives show top-dose activity change, negative = cytotoxicity, hits mostly inhibitors. 94,000 tested, 4.3% active; further: on the % scale 0 is the no-effect control and ±100 the full control effect; nearly all actives have a fitted effect of over 55% in size
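Viability of NIH 3T3 cells after 48 or 72 hr compound treatment at 37 °C was assessed by CellTiter-Glo, with luminescence imaged following a 10 min room-temperature step.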
FLuc inh: blocks purified firefly luciferase enzyme activity; 76,000 tested, 2.5% active; Potency, µM (series often up to 115 µM), actives largely listed as inhibitors; purified P. pyralis luciferase, luminescence, biochemical; AID 1347043; further: on the % scale 0 is the no-effect control and ±100 the full control effect; nearly all actives have a fitted effect of over 65% in size
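Luminescence read by CCD imaging after purified firefly luciferase (10nM final) was added to substrate buffer holding 10uM D-luciferin and 10uM ATP, pH 7.5, pre-dosed with compound.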
GPT2 inhibitor: inhibitors of human GPT2 alanine aminotransferase; Recombinant GPT2, coupled pyruvate oxidase/HRP Amplex Red fluorescence; Q8TD30; 100,000 tested, 0.25% active; Potency, µM (top dose mostly 57.7 µM), for the others: top-dose activity change, negative = inhibition, hits mostly inhibitors; further: on the % scale 0 is the no-effect control and ±100 the full control effect; nearly all actives have a fitted effect of over 60% in size
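Fluorescence read-out: pyruvate from GPT2 turnover coupled to pyruvate oxidase, HRP and Amplex Red (0.2mM ThPP, 0.2U/mL PO and HRP, 50uM Amplex final). Substrates 250uM a-KG, 2mM L-alanine; enzyme 10ng/uL; 30 min RT.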
Npr1 antag conf: hNpr1 antagonism, confirmation assay | shares compounds with NPR1 antag | HEK293 hNpr1 cGMP GloSensor luminescence, ANP-stimulated | Potency, µM (series often up to 57.6 µM), inactives show at the top dose activity change, negative = inhibition, hits mostly inhibitors | 1,400 tested, 76% active | AID 1347044; calls by dose curve; further: nearly all actives have a fitted effect of over 70% in size
Npr2 selectivity: selectivity test of Npr1 antagonists against human Npr2; Potency, µM (series often up to 57.6 µM), without a hit: at the top dose activity change, negative = inhibition, actives largely listed as inhibitors; HEK293 hNpr2 GloSensor cGMP luminescence, CNP-stimulated; AID 1347046; shares compounds with NPR1 antag; 1,400 tested, 67% active; calls by dose curve; further: nearly all actives have a fitted effect of over 70% in size
FLuc inh counter: counter-screen for Npr1 antagonists: firefly luciferase inhibitors | shares compounds with NPR1 antag | purified FLuc enzyme, luminescence, Km substrate | Potency, µM (doses to about 57.6 µM), for the others: top-dose activity change, negative = inhibition, hits mostly inhibitors | 1,400 tested, 0.7% active; further: 0% is about no effect
GloSensor cGMP: control cell line activity, Npr1 antagonist counter-screen | shares compounds with NPR1 antag | HEK293 GloSensor cGMP, SNP-stimulated, luminescence | Potency, µM (highest dose often 57.6 µM), for the others: top-dose activity change, negative = inhibition, hits mostly inhibitors | 1,400 tested, 69% active; calls by dose curve; further: on the % scale 0 is the no-effect control and ±100 the full control effect; nearly all actives have a fitted effect of over 70% in size
Active calls of the source: *; i = inactive; u = inconclusive; x = no result shown; [ ] = remark or other dose. Unless noted, the call rests on the fitted dose curve; in most records, active means well fitted curve in the direction sought with a large enough effect; inconclusive means small, poorly fitted or top-dose-only effect, or another doubt; inactive means no such curve, though single readings can be large; an effect the other way counts as inactive or inconclusive. Potency means the concentration at half of the fitted maximal effect.

SMILES	NPR1 antag	HEK cytotox	NIH3T3 tox	FLuc inh	GPT2 inhibitor	Npr1 antag conf	Npr2 selectivity	FLuc inh counter	GloSensor cGMP
O=C(O)[C@@H]1[C@H]2C[C@H]3c4[nH]c5ccccc5c4CCN3C[C@@H]2CC[C@@H]1O	x	x	x	x	0.4%	x	x	x	x
O=C1Nc2ccccc2CC12CCCN2Cc1ccc(Cl)cc1 (centres undefined)	x	u	-29.4%	x	3.3%	x	x	x	x
CC(C)S(=O)(=O)N1CC(Oc2ccc(-c3noc(-c4cccnc4)n3)cc2)C1	1.41µM*	u	-24.3%	i	-10.9%	21.7µM*	u	-13.8%	21.7µM*
COC(=O)c1ccc(COC(=O)C2=CN(C)S(=O)(=O)N=C2C)o1	u	-29.9%	-30.4%	i	0.4%	24.3µM*	u	2.8%	19.3µM*
O=C(Cc1cccn1-c1ccc(F)cc1)NC1CCCC1	-16.8%	-16.8%	-21.1%	i	i	x	x	x	x
Cc1ccc(CNC(=O)CCC2CCN(S(=O)(=O)c3ccccc3)CC2)cc1	-23.8%	-24.2%	u	i	-2.2%	-17.5%	-11.4%	3.2%	-13.3%
O=C(NCc1ccc(Cl)cc1)c1ccc2nnc(C3CC3)n2c1	x	u	u	x	i	x	x	x	x
COCC(=O)NC1CCC12CCN(S(=O)(=O)c1cccc(OC)c1)CC2 (centres undefined)	-0.4%	-24.2%	u	i	4.9%	x	x	x	x
Cc1cc(C)cc(-c2cccc(CN)c2)c1	x	56.2µM*	39.8µM*	x	i	35.3µM*	31.4µM*	4.5%[86.2 µM]	u
COc1ccc(C2Cn3nnc(C(=O)N4CCN(C(=O)Cc5ccccc5C)CC4)c3CO2)cc1 (centres undefined)	u	u	-12.8%	i	i	21.7µM*	21.7µM*	-1.7%	24.3µM*
CC(C)Cc1ccc(S(=O)(=O)N(C)CC2CCOCC2)cc1	10µM*	u	-27.8%	i	-11.8%	15.3µM*	13.7µM*	-0.1%	10.9µM*
COCC1CCN(C(=O)C2CCCN(S(=O)(=O)c3cn(C)cn3)CCC(=O)NCC2)CC1 (centres undefined)	-3.3%	1.1%	-0.8%	i	i	x	x	x	x
COc1ccc(C2Cn3nnc(C(=O)N4CCN(C(=O)Cc5ccccc5Cl)CC4)c3CO2)cc1 (centres undefined)	u	u	-0.3%	i	i	12.2µM*	15.3µM*	1.2%	10.9µM*
O=C(c1ccc(-c2ncc3cnc(C4=CCOCC4)cn23)cc1)N1CC[S+](=O)([O-])CC1	4.5%[70.6 µM]	1.0%[172 µM]	u	i	2.1%[88.5 µM]	x	x	x	x
CS(=O)(=O)c1ccc(-c2cnc([C@@H]3COCCN3Cc3ccncc3)[nH]2)cc1	-2.5%[70.6 µM]	4.4%[172 µM]	-1.3%[174 µM]	i	i	x	x	x	x
COc1ccc(NC(=O)C2CCN(c3cc(C(F)(F)F)ncn3)CC2)cc1OC	-19.2%	u	-25.0%	i	u	x	x	x	x
c1cncc(COc2cc3c(cn2)NCCN(Cc2ccc4[nH]ccc4c2)C3)c1	8.91µM*	u	u	i	i	19.8µM*	22.2µM*	1.3%[86.2 µM]	19.8µM*
Cc1ccccc1C(=O)N1CCC(Cc2nc(-c3ccccc3)no2)CC1	8.91µM*	u	u	i	3.7%	10.9µM*	17.2µM*	-2.7%	10.9µM*
Cc1ccc2nc3n(c2c1)[C@@H](CNC1CCOCC1)COC3	-3.6%[70.6 µM]	-10.3%[172 µM]	-5.0%[138 µM]	i	-1.3%[88.5 µM]	x	x	x	x
O=C1[C@H]2CN(Cc3cccc(F)c3F)C[C@H]2C(=O)N1Cc1ccc2c(c1)OCO2	-5.0%	u	u	i	4.7%	x	x	x	x
Cc1oc2c(c1C(=O)NCCN1CCCC(C)C1)CN(Cc1cccc(F)c1)CC2 (centres undefined)	-9.8%	u	u	i	i	x	x	x	x
C[C@@]1(O)CCN(C(=O)CCc2ccc(-c3cccs3)o2)C[C@@H]1O	0.3%	-21.8%	-23.5%	i	-13.3%	x	x	x	x
Cc1ncsc1CN1CCC2(CC1)CC(Cc1nc(-c3ccccc3)no1)CCO2 (centres undefined)	10µM*	17.8µM*	u	i	u	12.2µM*	17.2µM*	-9.8%	13.7µM*
CC(C)n1ccnc1CN1CCC2(CCCO2)CCC1=O (centres undefined)	-2.9%	-9.6%	-14.5%	i	i[11.5 µM]	x	x	x	x
NC(=O)c1ccc(N2CCN(Cc3c(Cl)cncc3Cl)CC2)nc1	0.8%	-2.8%	-10.7%	i	-18.1%	x	x	x	x
SMILES	NPR1 antag	HEK cytotox	NIH3T3 tox	FLuc inh	GPT2 inhibitor	Npr1 antag conf	Npr2 selectivity	FLuc inh counter	GloSensor cGMP
COc1ccccc1-c1ncc(CNc2cc(C3CC(O)C3)ncn2)s1 (centres undefined)	7.08µM*	31.6µM*	-64.2%	i	4.2%	8.62µM*	12.2µM*	-27.1%	6.85µM*
COc1ccc(CN2CCCn3nc(C)c(-c4ccccc4Oc4ccccc4)c32)cc1O	2.51µM*	20µM*	11.2µM*	i	i	21.7µM*	21.7µM*	2.6%	4.85µM*
COCCCNC(=O)c1csc(N2CCN(c3ccccc3)CC2)n1	2.3%	u	-7.0%	i	i	x	x	x	x
CN1CCC(N2CCN(C(=O)c3cc(-c4ccc(F)cc4)cn3C)CC2)CC1	-9.9%	u	u	i	i	x	x	x	x
Cc1cc(C(=O)N2CCC(F)(c3nc(-c4ccncc4)no3)CC2)n(C)n1	11.2µM*	u	-26.2%	i	i	27.3µM*	30.6µM*	1.9%	27.3µM*
CC1=C[C@@H](CNC(=O)c2cncnc2)[C@H](C(C)C)C[C@H]1Cc1nnc(-c2ccccc2F)o1	-7.7%	u	u	i	i	x	x	x	x

Screening results (PubChem)
